Hits are enriched below; roughly 6.2% of the tested compounds scored in any of these assays.
HCMV antiviral: inhibitors of human cytomegalovirus; HFF cells, HCMV-luciferase reporter, 72 h; hits give low values; activity change, negative = inhibition, % at 57.5 µM; hit rate 4.5% among 410,000; AID 1259415; in the data active = activity change below about -60%; inconclusive = no clear call, values can overlap the other calls; inactive = above about -39%
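Steps: HFFs plated, 16 h 37C; compounds added; HCMV-luciferase added to MOI 1 PFU/cell; 72 h 37C; OneGlo reagent, 5 min room temperature; luminescence read, normalized to controls.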
MARV entry inh: blocks Marburg virus binding to or entry into cells. Marburg virus pseudotyped entry inhibition, cell reporter. Potency, µM (series often up to 37.8 µM), for inactives: at the highest dose activity change, negative = inhibition, hits mostly inhibitors. hit rate 1.8% among 300,000. AID 540276; calls by dose curve; tested in HEK293 cells; note: potency is the fitted concentration of half-maximal effect
LASV entry inh: inhibitors of Lassa virus binding or cell entry. Lassa virus pseudotype entry inhibition, cell reporter. AID 540256. Potency, µM (titrated, usually from 37.9 µM), for inactives: top-dose activity change, negative = inhibition, usual class: inhibitors. hit rate 1.2% among 300,000; calls by dose curve; tested in HEK293 cells; note: potency is the fitted concentration of half-maximal effect; nearly all actives have a fitted effect of over 50% in size
FMDV antiviral: blocks foot and mouth disease virus | FMDV antiviral cell-based qHTS | hit rate 1.2% among 410,000 | AID 1159524 | Potency, µM (highest dose often 57.9 µM), for the others: top-dose activity change, negative = inhibition, actives largely listed as inhibitors; calls by dose curve; tested in HEK293T cells; note: read-out not given here; potency is the fitted concentration of half-maximal effect; nearly all actives have a fitted effect of over 45% in size
Active calls of the source: *; ? = inconclusive; · = no result shown; ! = repeats disagree; [ ] = remark or other dose. % is set by controls: 0 for no effect and ±100 for the full control effect.

SMILES	HCMV antiviral	MARV entry inh	LASV entry inh	FMDV antiviral
CN1OC[C@@H]2CN(S(=O)(=O)c3ccccc3)[C@H](c3ccc(-n4ccnc4)cc3)C[C@@H]21	-15.1	·	·	-7.4%
O=C(Nc1nnc(-c2cccs2)o1)c1ccc(S(=O)(=O)N2CCOCC2)cc1	-84.5*	?	-7.6%	-13.9%
CCOCCOC(=O)c1[nH]c2c(c1C)C(=O)CC(c1cccs1)C2 (stereo not given)	-81.3*	?	?	-24.8%
COc1cc(OC)c(OC)cc1CN1CCOc2ccc(CN3CCN(C(C)=O)CC3)cc2C1	·	·	·	-29.7%
O=C1Nc2ccccc2NC(c2cccc(Br)c2)=C1N(C(=O)C(=O)c1cccs1)c1ccccc1	-88.2*	·	·	·
COc1ccccc1N(CC(=O)Nc1ccccc1C(F)(F)F)S(=O)(=O)c1ccc(C)cc1	-13.2	?	-20.3%[46.1 µM]	-13.0%
CCOC(=O)[C@H]1[C@H]2COc3ccc(OC)cc3[C@@H]2N2C(=O)c3cc(OC)ccc3NC(=O)[C@@]12C	-15.2	·	·	-19.4%
CCN(CC)CCCNC(=O)CCc1c(C)nc2c(c1C)c(=O)n(C)c(=O)n2C	-65.1*	2.0%[46.1 µM]	4.5%[46.1 µM]	-13.5%
O=[N+]([O-])c1ccc(NC(c2ccccc2)c2ccc3cccnc3c2O)cc1 (stereo not given)	-97.5*	1.41µM*	?	8.7%
CCOC(=O)[C@]12Cc3cc(OC)ccc3[C@H]1N(CCC(=O)OC)C(=O)c1cc(OC)ccc12	-107.4*	·	·	20µM*
COc1ccc(C(=O)OCC(=O)NC2CCCC2)cc1OC	-10.4	-18.8%[46.1 µM]	12.7%[46.1 µM]	-1.4%
CC(C)CN(CCCNC(=O)CN1N=C(c2ccccc2)CCC1=O)CC(C)C	39.2	·	14.8%[46.1 µM]	-24.8%
O=C(N/N=C/c1cccs1)c1cccc(NC(=O)c2ccc(Cl)cc2)c1	-97.1*	4.2%	?	·
CCC[C@@H](CN[C@@H](CNC)[C@H](C)CC)NCC1CCC(C(C)(C)C)CC1 (stereo not given in full)	-99.0*	·	·	-28.8%
CN(C)CCOc1ccc2c(c1)C(=O)C(=Cc1ncc([N+](=O)[O-])n1C)C2	-98.5*	·	·	-5.1%
Cc1ccccc1-c1nn(-c2ccc(F)cc2F)cc1CNCCN(C)C	-33.5	-6.8%[46.1 µM]	7.3%	-2.7%
CN(C)c1ccc(/C=C2/SC(=O)N(CCN=C3NS(=O)(=O)c4ccccc43)C2=O)cc1	24.0	19.8%	-24.5%	29.3%
COc1nnc(-c2ccc(N3CCCCC3)c(NC(=O)c3ccc(Cl)cc3)c2)c2ccccc12	-0.8	-0.9%[46.1 µM]	2.4%[46.1 µM]	?
Cc1ccc2nc(NC(=O)c3cccs3)sc2c1	14.1	3.16µM*	2.51µM*	-36.7%
Cc1c(C(=O)OCCOc2ccccc2)[nH]c2c1C(=O)CC(c1ccccc1Cl)C2 (stereo not given)	-85.6*	?	-11.6%[46.1 µM]	?
CCCNC(=O)Cn1ncc2c3ccccc3n(CCC)c2c1=O	11.4	·	0.3%[46.1 µM]	-17.1%
N#Cc1cccc(NC(=O)N2CC[C@@]3(CCCN(C(=O)c4cc(C(F)(F)F)cc(C(F)(F)F)c4)C3)C2)c1	·	·	·	-16.1%
C[C@@]12C(=O)Nc3cc(Cl)ccc3C(=O)N1[C@H]1c3cc(Br)ccc3OC[C@@H]1[C@@H]2c1ccccc1	-64.3*	·	·	-10.6%
CC(C)(C)c1ccc(-n2ncc3c2CCCC3NC(=O)CCn2cncn2)cc1 (stereo not given)	-67.5*	-12.8%	7.3%	-12.7%
COc1cccc([C@@H]2Oc3ccc(OC)cc3[C@H](O)[C@@H]2O)c1	·	-6.9%[14.2 µM]	·	·
SMILES	HCMV antiviral	MARV entry inh	LASV entry inh	FMDV antiviral
CC1CCc2sc(C(=O)N(C)CC(=O)Nc3ccc(N4CCOCC4)cc3)cc2C1 (stereo not given)	-68.4*	-2.6%	-5.5%	-9.1%
C[C@@H]1[C@@H](c2ccccc2)Oc2c(Cl)cccc2S(=O)(=O)N1Cc1cccc(F)c1	·	·	-0.6%[46.1 µM]	·
Cc1ccc(OCCCCNC2CCCCC2)c(C)c1	-36.9	7.3µM*	?	?
COc1ccc(CN2CCC(C(=O)Nc3ccc(Oc4cccnc4)cc3)CC2)cc1	-74.7*	?	?	?
COc1cccc(C2C(C(=O)Nc3cccnc3)=C(C)Nc3nnnn32)c1OC (stereo not given)	-69.2*	?	-19.6%	10.8%
C#CCOc1ccc(-c2nnc(Nc3ccc(NC(C)=O)cc3)c3ccccc23)cc1	-19.8	?	?	0.0%
CCn1c(-c2ccccc2F)nc2cc(NC(C)=O)cc(C(=O)N3CCNC(=O)C3CC(=O)OC)c21 (stereo not given)	·	·	·	-14.0%
CC1CC(C)(C)N(C(=O)CSc2ccc(-c3ccc(F)cc3)nn2)c2ccccc21 (stereo not given)	-86.6*	?	-14.4%	·
CCCCc1ccc(NC(=S)Nc2ccc(Cl)c(S(=O)(=O)N(C)C)c2)cc1	-62.9*	?	?	-17.3%
OCC1(CCCc2ccccc2)CCN(Cc2cnc(N3CCOCC3)s2)CC1	-11.3	?	11.2µM*	?
COc1cccc(CNCCSc2nnnn2C)c1OCc1ccc(Cl)cc1Cl	-60.6*	?	?	-28.4%
Cn1c(=O)[nH]c(=O)c2c1nc(CN1CCN(c3ccccc3)CC1)n2Cc1c(F)cccc1Cl	?	-1.2%[46.1 µM]	-8.4%[46.1 µM]	-13.4%
O=C(NCc1cccc(Cl)c1)c1cccc2c(-c3cccnc3)coc12	-22.5	·	·	?
CCC(C)n1c(O)c(/C=N/Nc2ccccc2)c(=O)[nH]c1=S (stereo not given)	-79.9*	4.4%	?	11.6%
CCCc1cc(=O)[nH]c(SCC(=O)NC(=O)OCC)n1	?	10.7%	23.7%	11.0%
Cc1ccc(S(=O)(=O)Nc2ccc3c(c2)C(=O)N([C@@H](C)CO)C[C@@H](C)[C@@H](CN(C)CC2CC2)OCCCC[C@@H](C)O3)cc1	-8.7	·	·	?
CCNC(=O)c1cc2c(c(-c3cccc(-c4cccc(C(=O)N(C)C)c4)c3)n1)[C@@H](CCO)N(S(=O)C(C)(C)C)C2 (stereo not given in full)	-10.3	·	·	0.0%
CCN(CC)C1=NC(=[N+](CC)CC)c2ccccc21	-103.2*	?	?	?
CCCn1cc(SCC(=O)Nc2ccc3c(c2)OCO3)c2ccccc21	-65.5*	·	·	-9.2%
COCC(=O)Nc1cc(C(=O)N2CC3CCCC2C3)c2c(c1)nc(-c1ccncc1)n2C (stereo not given)	·	·	·	-5.0%
CC1CC(C)CN(c2ncc3c(n2)CC(c2ccccc2)CC3=O)C1 (stereo not given)	1.1	-15.2%	2.82µM*	0.0%
O=C1Nc2ccccc2/C1=C/c1ccccc1F	18.1	-7.6%[46.1 µM]	0.9%[46.1 µM]	-10.0%
Cc1nc(C(F)(F)F)ccc1C(=O)N1CCC(C)(C(=O)NS(=O)(=O)C2CC2)C1 (stereo not given)	-8.6	·	·	-6.0%
O=C(NCCn1ccc2ccccc21)c1cccc([N+](=O)[O-])c1	-80.2*	9.2%[46.1 µM]	4.3%	-3.1%
CCN1CCN(C2=C(NS(=O)(=O)c3ccc(Br)cc3)C(=O)c3ccccc3C2=O)CC1	-112.1*	·	·	-0.5%

Screens: PubChem BioAssay, National Center for Advancing Translational Sciences (NCATS)
